For orientation: remaining activity means the signal under treatment as a percentage of the control signal.

Unmarked numbers belong to inactive results. Rule as the data show it: active = remaining activity below about 50%; inactive = the rest.

Sequence of Phospholipase D2 (Homo sapiens) (O14939 whole entry, looked up): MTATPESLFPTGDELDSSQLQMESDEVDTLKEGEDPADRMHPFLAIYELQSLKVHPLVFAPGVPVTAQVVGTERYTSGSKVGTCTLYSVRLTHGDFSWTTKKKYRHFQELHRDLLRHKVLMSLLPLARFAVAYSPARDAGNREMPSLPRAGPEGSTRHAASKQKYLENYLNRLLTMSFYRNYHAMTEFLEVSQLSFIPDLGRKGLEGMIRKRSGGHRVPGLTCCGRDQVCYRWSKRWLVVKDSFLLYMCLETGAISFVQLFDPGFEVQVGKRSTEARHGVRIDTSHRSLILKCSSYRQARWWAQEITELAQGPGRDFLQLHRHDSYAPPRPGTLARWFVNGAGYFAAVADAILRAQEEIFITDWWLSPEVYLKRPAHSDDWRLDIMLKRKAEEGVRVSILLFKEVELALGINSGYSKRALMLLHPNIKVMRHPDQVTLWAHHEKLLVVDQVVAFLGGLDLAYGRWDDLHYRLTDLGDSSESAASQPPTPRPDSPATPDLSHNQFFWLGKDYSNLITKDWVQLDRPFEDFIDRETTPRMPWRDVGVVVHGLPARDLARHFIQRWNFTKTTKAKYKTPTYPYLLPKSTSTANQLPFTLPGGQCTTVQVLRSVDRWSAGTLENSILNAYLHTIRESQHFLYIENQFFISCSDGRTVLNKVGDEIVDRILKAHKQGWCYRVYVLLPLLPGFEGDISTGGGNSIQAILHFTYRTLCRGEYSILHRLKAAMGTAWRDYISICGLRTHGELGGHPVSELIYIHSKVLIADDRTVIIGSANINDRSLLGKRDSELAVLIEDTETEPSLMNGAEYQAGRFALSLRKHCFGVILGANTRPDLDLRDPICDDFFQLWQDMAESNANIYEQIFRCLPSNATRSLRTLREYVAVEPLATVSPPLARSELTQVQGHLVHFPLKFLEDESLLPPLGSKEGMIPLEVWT
Sequence of Phospholipase D2 (Homo sapiens) (O14939 whole entry, looked up): as above

This assay addresses Phospholipase D2 (Homo sapiens) (UniProt O14939). The assay is described as follows: cellular phospholipase D2 activity inhibition – cell-based, HEK293, single concentration (AID 602143).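 Also: tested at 200 nM.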 Particulars: HEK293 cellular PLD2 activity, percent of control; active compounds read low.
`C[C@@H](CN1CCC(n2c(=O)[nH]c3ccccc32)CC1)NC(=O)CSc1ccccc1`: the remaining activity is 86.7%.

In the case of `Cc1cccc(NC(=S)NCCN2CCC(n3c(=O)[nH]c4ccccc43)CC2)c1`, the remaining activity was 113%. With `O=C(NCCN1CCC(n2c(=O)[nH]c3ccccc32)CC1)c1cscn1` the figure was 57.9%.

`O=C(NCCN1CCN(c2ccccn2)CC1)c1ccc(F)cc1`: the remaining activity is 101%. For `Cn1c(=O)n(C2CCN(CCNC(=O)c3ccc4ccccc4c3)CC2)c2ccccc21`, the remaining activity was 52.7%.

With `O=C(NCCN1CCC(n2c(=O)[nH]c3ccc(F)cc32)CC1)c1ccc(C(F)(F)F)cc1`, the remaining activity is 61.8%. With `O=C(NCCN1CCC(c2nc3ccccc3[nH]2)CC1)C1CC1c1ccccc1` (stereo not drawn) the figure was 95.6%; with `COc1cccc(C(=O)NCCN2CCC(n3c(=O)[nH]c4ccccc43)CC2)n1`, 72.5%; with `O=C(NCCN1CCN(c2ccccn2)CC1)c1ccc(C(F)(F)F)cc1`, 117%. With `C[C@@H](CN1CCC(n2c(=O)[nH]c3cc(-c4ccsc4)ccc32)CC1)NC(=O)[C@H]1C[C@@H]1c1ccccc1` the figure was 81.2%.

As for `Cc1ccc(C(=O)NCCN2CCN(c3ccncc3)CC2)cc1`, the remaining activity is 114%. To `C[C@@H](CN1CCC(n2c(=O)[nH]c3cc(-c4ccc(C(F)(F)F)cc4)ccc32)CC1)NC(=O)[C@H]1C[C@@H]1c1ccccc1` belongs 70.9%; to `O=C(NCCN1CCC(n2c(=O)[nH]c3ccccc32)CC1)C1(c2ccccc2)CCC1`, 86.3%.

Source of the values: PubChem BioAssay AID602143 (Vanderbilt Specialized Chemistry Center, 2011).
